This is an account of results in PubChem BioAssay (NCATS).

The structures appear in SMILES notation. Inconclusive results are not listed. Unmarked numbers belong to inactive results. Calls of active or inactive are those of the source. Calls come from the whole dose curve; as a rule, active = well fitted curve in the direction sought with a large enough effect; inconclusive = small, poorly fitted or top-dose-only effect, or another doubt; inactive = no such curve, though single readings can be large; an effect the other way counts as inactive or inconclusive.

Usually viability stands for a read-out of living cells in per cent, often relative to untreated cells.

Experiment [1] in a line: BET inhibitor-based combinations targeting novel dependencies in MECOM-rearranged (r) AML: SET-2 cell line (AID 2202231).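 For viability: plate controls were DMSO treated cells for no effect and wells without cells for full effect.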 Note: nearly all actives have a fitted effect of over 35% in size. The following applies: SET-2 AML cells viability, CellTiter-Glo luminescence, 48 h; viability: active compounds read low, concentration not given here. An outline of the steps:
(§1)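 Each compound was tested at eleven concentrations on cells seeded at 500/well. After two days' incubation, ATP-based luminescence reported viability; responses relative to DMSO and blank wells yielded AUC and cell-line-centred Z-AUC.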
(In ATP-based viability assays light output follows the ATP content of the culture.)

Experiment [2] is described as follows: BET inhibitor-based combinations targeting novel dependencies in MECOM-rearranged (r) AML: MV-4-11 cell line (AID 2202233).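 For viability, % of control: plate controls were DMSO for no effect and blank wells for full effect.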 Note: nearly all actives have a fitted effect of over 45% in size. Summed up: (§2)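 First, 500 cells per well were seeded; next, drugs were pinned as 11-point doses; then plates sat 48 hr in the incubator; finally CellTiter-Glo was added and luminescence read, with AUC and Z-AUC computed.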
Experiment [3] is described as follows: BET inhibitor-based combinations targeting novel dependencies in MECOM-rearranged (r) AML: HNT-34 cell line (AID 2202234).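 For viability (% of control): plate controls were vehicle wells for no effect and cell-free wells for full effect.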 Note: nearly all actives have a fitted effect of over 35% in size. Summed up:
as §2

The nature of experiment [4]: BET inhibitor-based combinations targeting novel dependencies in MECOM-rearranged (r) AML: UCSD-AML1 cell line (AID 2202235).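 For viability (% of control): series mostly up to about 46 µM; plate controls were DMSO vehicle wells for no effect and blank wells for full effect.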 Note: nearly all actives have a fitted effect of over 40% in size. An outline of the steps: as §2
Experiment [5] can be described thus: BET inhibitor-based combinations targeting novel dependencies in MECOM-rearranged (r) AML: AML-191 cell line (AID 2202236; note: nearly all actives have a fitted effect of over 35% in size;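 for viability (% of control): plate controls were vehicle wells for no effect and wells without cells for full effect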). Summed up: as §1
A short description of experiment [6]: BET inhibitor-based combinations targeting novel dependencies in MECOM-rearranged (r) AML: AML-194 cell line (AID 2202237; note: nearly all actives have a fitted effect of over 40% in size;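 for viability (% of control): plate controls were vehicle wells for no effect and wells without cells for full effect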). An outline of the steps:
as §1
Potency is the fitted concentration of half-maximal effect.

Take `C=CCNC1=C2CC(C)CC(OC)C(O)C(C)/C=C(\C)C(OC(N)=O)C(OC)/C=C/C=C(\C)C(=O)NC(=CC1=O)C2=O` (stereo not drawn): the Potency in experiment [1] was 8.33 µM (active); in experiment [2] it was 0.166 µM (active); in experiment [3] it was 3.32 µM (active); in experiment [4], 1.32 µM (active).

As to `O=C1NC(=O)[C@@H](c2c[nH]c3ccccc23)[C@H]1c1cn2c3c(cccc13)CCC2`, the Potency was 2.35 µM (active) in experiment [1]; 1.32 µM (active) in experiment [2]; 0.934 µM (active) in experiment [3]; 1.05 µM (active) in experiment [4]; 0.934 µM (active) in experiment [5]; 0.934 µM (active) in experiment [6].

As to `c1ccc2c(-c3cnn4cc(-c5ccc(OCCN6CCOCC6)cc5)cnc34)ccnc2c1`, the Potency in experiment [1] is 12.9 µM (active); in experiment [2], 4.56 µM (active).

In the case of `Nc1nc(OC(c2ccc(-c3cccc(F)c3)cc2)C(F)(F)F)cc(-c2ccc(C[C@@H](N)C(=O)O)cc2)n1` (stereo partly drawn), in experiment [1], the viability was 100%. In addition, the Potency entry in experiment [2], in experiment [4], in experiment [5] and in experiment [6] was “inactive” in each case.

Take `CCc1cc(/C(C)=N/OCc2ccc(C3CCCCC3)c(C(F)(F)F)c2)ccc1CN1CC(C(=O)O)C1`: the Potency in experiment [1] was 16.6 µM (active); in experiment [2], 8.33 µM (active). Further, the Potency result in experiment [3], in experiment [4] and in experiment [6] was “inactive” each time.

Take `CN[C@@H](C)C(=O)N[C@H](C(=O)N1CCC[C@H]1c1nc(C(=O)c2ccc(F)cc2)cs1)C1CCCCC1`: the Potency in experiment [1] was 16.6 µM (active); in experiment [2], 16.6 µM (active); in experiment [4] it was 20.9 µM (active).

On to `CC(C)(C(=O)NCC(F)(F)C(F)(F)F)C(=O)N[C@@H]1C(=O)Nc2ccccc2-c2ccccc21`, for which the viability in experiment [1] is 105%. Further, the Potency result in experiment [2], in experiment [3], in experiment [4], in experiment [5] and in experiment [6] was “inactive” each time.

For the molecule `CN(C)C/C=C/C(=O)Nc1cc2c(Nc3ccc(F)c(Cl)c3)ncnc2cc1O[C@H]1CCOC1`, the Potency in experiment [1] was 4.68 µM (active); in experiment [2], 1.18 µM (active); in experiment [3] it was 2.95 µM (active); in experiment [5], 7.42 µM (active); in experiment [6], 7.42 µM (active).

Regarding `CCN(C(=O)c1ccccc1OC)c1cc2c(cc1N1CCNC[C@H]1C)n(C)c(=O)n2C`, in experiment [1], the viability was 119%. Further, the Potency entry in experiment [2], in experiment [3], in experiment [4] and in experiment [6] was “inactive” throughout.

Consider `COCCNc1cc(NC(=O)N2CCCc3cc(CN4CCN(C)CC4=O)c(C=O)nc32)ncc1C#N`, for which the viability in experiment [1] was 114%. In addition, the viability, % of control in experiment [2] is 97.1% [at 8.46 µM]. Besides, the viability (% of control) was 102% [at 8.46 µM] in experiment [3], 96.8% [at 8.46 µM] in experiment [4], 96.5% [at 8.46 µM] in experiment [5] and 95.1% [at 8.46 µM] in experiment [6].

For `O=C(O)/C=C/c1ccc(Cn2ccnc2)cc1`, in experiment [1], the viability is 125%. The Potency result in experiment [2], in experiment [4], in experiment [5] and in experiment [6] was “inactive” each time.

As to `CCCCc1ccc2nc(NC(=O)OC)[nH]c2c1`, the Potency is 0.263 µM (active) in experiment [1]; 0.186 µM (active) in experiment [2]; 0.118 µM (active) in experiment [4]; 0.118 µM (active) in experiment [5]; 0.105 µM (active) in experiment [6].

For `CC[C@H](CO)Nc1nc(NCc2ccccc2)c2ncn(C(C)C)c2n1`, the Potency in experiment [1] was 26.3 µM (active); in experiment [2] it was 20.9 µM (active); in experiment [4] it was 26.3 µM (active); in experiment [5], 23.5 µM (active).

For the molecule `O=C(Nc1ccccc1)Nc1ccc(-c2ccc(C(=O)[C@@H]3CCC[C@H]3C(=O)O)cc2)cc1`, the viability in experiment [1] is 105%. In addition, the Potency result in experiment [2], in experiment [3], in experiment [5] and in experiment [6] was “inactive” throughout.

`Cn1cc(C2=C(c3cn(C)c4cc([N+](=O)[O-])ccc34)C(=O)NC2=O)c2ccccc21`: the Potency in experiment [1] was 2.35 µM (active); in experiment [2], 0.833 µM (active); in experiment [4], 0.833 µM (active); in experiment [6] it was 0.417 µM (active).

As for `N#Cc1ccc(N(Cc2ccc(Br)cc2)n2cnnc2)cc1`, in experiment [1], the viability was 93.5%. The Potency was 20.9 µM (active) in experiment [2] and 16.6 µM (active) in experiment [3]. For the same molecule, the Potency result in experiment [4], in experiment [5] and in experiment [6] was “inactive” throughout.

For the molecule `C=C1[C@H](OC(=O)/C=C(\C)CC)C[C@@H](C(C)C)[C@@H]2[C@H]([C@@H](C)OC(C)=O)C(=O)C[C@@H]12`, the Potency was 16.6 µM (active) in experiment [1] and 18.6 µM (active) in experiment [2]. For the same molecule, the Potency result in experiment [4] was “inactive”.

Turning to `Cc1c(F)cccc1NC(=O)Nc1ccc(Cl)c(S(=O)(=O)[C@H]2CCCNC2)c1O`, the viability in experiment [1] was 112%. Also, the Potency entry in experiment [2], in experiment [3], in experiment [4], in experiment [5] and in experiment [6] was “inactive” in each case.

On to `O=[N+]([O-])c1ccc(O)c2ncccc12`, for which the Potency is 16.6 µM (active) in experiment [1]; 13.2 µM (active) in experiment [2]; 7.42 µM (active) in experiment [3]; 8.33 µM (active) in experiment [5]; 9.34 µM (active) in experiment [6].

For `CC1c2cccc(O)c2C(O)=C2C(=O)C3(O)C(O)=C(C(N)=O)C(=O)C(N(C)C)C3C(O)C21` (stereo not drawn), the Potency in experiment [1] and in experiment [2] was 26.3 µM (active) in each case. The Potency entry in experiment [4] is “inactive”.

Consider `Cc1noc(C)c1-c1ccc(-c2cc(C(N)=O)c(NC(N)=O)s2)c(O[C@H]2CCNC2)c1`, for which the viability in experiment [1] is 123%. Moreover, the Potency entry in experiment [2], in experiment [3], in experiment [4] and in experiment [6] was “inactive” each time.
